ssDAF12 agonist – activators of S. stercoralis DAF-12 nuclear receptor; AID 652126; HEK293 ssDAF-12/GRIP1 lit1-tk-luc reporter, luminescence; % of 3 µM dafachronic acid response; 1% of 370,000 active; activation, % at 6.8 µM;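 active means activation above the mean over all tested compounds plus 3 SD, cut at about 0.9% in these data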;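 further: 0% = DMSO-only wells and 100% = 3 µM delta7-dafachronic acid wells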
DAX1 inh – blocks DAX1 repression of SF-1 activated StAR promoter; inhibition, % at 6.8 µM; HEK293T StAR-luciferase reporter, SF-1/DAX-1 repression relief; 1.1% of 370,000 active;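 active means inhibition above the mean over all tested compounds plus 3 SD, cut at about 3.6% in these data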;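 further: 0% = DAX-1 cells with DMSO and 100% = cells lacking DAX-1 with DMSO; higher inhibition means more luminescence from relief of DAX-1 repression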
hgDAF12 agonist – agonists of H. glycines DAF-12 nuclear receptor; activation, % at 6.8 µM; 1.8% of 370,000 active; HEK293 GAL4-hgDAF12 UAS-luciferase reporter, agonist luminescence; normalized to butyrate control;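 active means activation above a cutoff set at the mean of all screened compounds plus 3 SD, cut at about 10% in these data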;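 further: 0% = DMSO wells and 100% = sodium butyrate wells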
hcDAF-12 act – H. contortus DAF-12 activation, primary screen; HEK293 hcDAF-12 lit1-tk-luc reporter, luminescence; 0% DMSO, 100% Δ7-dafachronic acid; activation, % at 6.8 µM; 1.4% of 370,000 active;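 active means activation above the mean of all tested compounds plus 3 SD, cut at about 5.5% in these data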;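 further: 100% = response to 3 µM Δ7-dafachronic acid high control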
SMARCA2 act – increases SMARCA2 function in MMTV reporter cells; AID 652017; 1% of 370,000 active; activation, % at 9.1 µM; MG213 cells, MMTV-luciferase reporter, dexamethasone, overnight; in the data active means activation above about 7.8%;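 further: 0% = vehicle wells and 100% = reference activator wells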
DAX1 conf – NR0B1 (human) inhibition, confirmation; inhibition, % at 6.8 µM; AID 652134; 87% of 2,400 active; shares compounds with DAX1 inh; HEK293T StAR-promoter luciferase reporter, SF-1/DAX-1 repression;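 active means inhibition above the average of every tested compound plus 3 SD, cut at about 3.8% in these data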;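 further: 0% = DAX-1 cells with DMSO and 100% = no DAX-1 control cells with DMSO; active compounds raise luminescence by relieving repression of the StAR reporter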
SF1 mutant ctr – nonselective inhibitor or artifact in SF-1 mutant DAX1 counter-screen | shares compounds with DAX1 inh | HEK293 StAR-luciferase, SF-1 AF2 mutant, luminescence | inhibition, % at 6.8 µM | 78% of 2,400 active | AID 652136;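 active means inhibition above the mean of all tested compounds plus 3 SD, cut at about 3% in these data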;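 further: 0% = DAX-1 transfected cells with DMSO and 100% = cells without DAX-1 with DMSO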
SMARCA2 conf – confirmation of SMARCA2 (BRM) function activators; shares compounds with SMARCA2 act; MG213 cells, MMTV-luciferase with dexamethasone, luminescence, overnight; MG213 cells expressing E1A, Rb sequestered; DMSO wells 0%, reference activator 100%; activation, % at 9.1 µM; 30% of 3,500 active; AID 652260;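 active means activation above its plate's cutoff, the mean activation of tested wells plus 3 SD, cut at about 7.9% in these data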
VP16 Luc act – counter-screen for SMARCA2 activators: GAL4-VP16 luciferase reporter activation. shares compounds with SMARCA2 act. HEK293 GAL4-VP16 pG5luc reporter, luciferase luminescence; scaled: DMSO wells 0%, SAHA wells 100%. activation, % at 9.1 µM. 41% of 3,500 active. AID 686939;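 active means activation above the solvent-only control well mean plus 3 SD, averaged across control plates, cut at about 5.2% in these data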
LXR ag – LXR-beta agonism as hcDAF-12 counter-screen; shares compounds with hcDAF-12 act; HEK293 Gal4-LXR tk-luc reporter, luminescence, 24 h; normalized: DMSO 0%, positive control 100%; activation, % at 6.8 µM; 3,400 tested, under 10 active;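 active means mean percent activation of the reporter above a cutoff set as the average over tested compounds plus their standard deviation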
Target sequence (P55055 whole entry, looked up, the tested form may be a part): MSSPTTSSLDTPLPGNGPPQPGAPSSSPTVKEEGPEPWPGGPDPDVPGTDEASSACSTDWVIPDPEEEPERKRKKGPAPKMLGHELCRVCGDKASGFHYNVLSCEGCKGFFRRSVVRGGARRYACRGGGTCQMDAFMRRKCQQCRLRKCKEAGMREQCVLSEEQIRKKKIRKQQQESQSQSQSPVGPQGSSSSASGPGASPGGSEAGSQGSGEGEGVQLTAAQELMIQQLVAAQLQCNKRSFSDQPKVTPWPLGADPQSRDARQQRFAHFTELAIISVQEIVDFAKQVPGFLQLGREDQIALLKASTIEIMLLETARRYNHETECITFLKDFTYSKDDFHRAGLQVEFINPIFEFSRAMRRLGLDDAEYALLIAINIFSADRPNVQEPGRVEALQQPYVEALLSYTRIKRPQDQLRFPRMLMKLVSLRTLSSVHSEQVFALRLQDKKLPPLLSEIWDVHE
hcDAF12 ag – hcDAF-12 agonism, confirmation assay; shares compounds with hcDAF-12 act; HEK293 hcDAF-12 lit1-tk-luc reporter, luminescence; % of Δ7-dafachronic acid response; activation, % at 6.8 µM; 61% of 3,400 active; AID 743032;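 active means mean activation across triplicate tests above the threshold derived from the earlier primary screen, cut at about 5.5% in these data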;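 further: 0% = DMSO only wells and 100% = 3 µM Δ7-dafachronic acid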
hgDAF12 ag – hgDAF-12 agonism, confirmation assay | HEK293 GAL4-hgDAF12 luciferase reporter, agonist mode; percent of butyrate response | 80% of 3,300 active | AID 743050 | activation, % at 6.8 µM | shares compounds with hgDAF12 agonist;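 active means mean activation over triplicate wells above the hit cutoff derived from the earlier primary screen, cut at about 11% in these data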;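 further: 0% = DMSO low control and 100% = 2 mM sodium butyrate high control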
LXRb DAF12 ctr – LXR-beta agonism as DAF-12 counter-screen | shares compounds with hgDAF12 agonist | HEK293 Gal4-LXR luciferase reporter, 24 h | activation, % at 6.8 µM | 3,300 tested, under 10 active;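 active means mean activation of the triplicate above a set limit carried over from the primary screen, none filed active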
Starred values were filed as active, the others as inactive; . = no result given. The list is not random: actives were taken first. Their share in the collection is about 4.2%.

SMILES | ssDAF12 agonist | DAX1 inh | hgDAF12 agonist | hcDAF-12 act | SMARCA2 act | DAX1 conf | SF1 mutant ctr | hgDAF12 ag | LXRb DAF12 ctr | others
CCOC(=O)c1c(N)sc(C(=O)Nc2ccccc2F)c1C | 0.8 | 9.3* | 19.4* | 6.7* | 6.2 | 14.1* | 7.1* | 18.6* | 1.0 | LXR ag=1.7;hcDAF12 ag=8.5*
N#C/C(=C/c1ccc(N2CCCCC2)o1)C(=O)Nc1ccc2ccccc2c1 | -1.9 | -1.0 | 1.1 | -2.9 | 0.2 | . | . | . | .
CCn1cc(C(=O)NCCCN2CCC(C)CC2)c(=O)c2cc(S(=O)(=O)N3CCCC3)ccc21 | -1.3 | 0.3 | -0.5 | -0.3 | -3.4 | . | . | . | .
Cc1cccc(C)c1N1C(=O)c2ccccc2NC(=O)C1C(=O)Nc1ccc2c(c1)OCCO2 (stereo unspecified) | -0.5 | 0.3 | -1.3 | 0.0 | 0.9 | . | . | . | .
COc1cccc2sc(N(C)c3ccccc3)nc12 | 0.7 | 4.6* | 13.3* | 6.5* | 3.3 | 10.7* | 6.4* | 15.0* | 1.0
COc1ccc(-c2ccc3ccccc3n2)cc1OC | -0.1 | 5.3* | 16.6* | 1.1 | 6.0 | 7.4* | 3.4* | 12.0* | 0.6
COC(=O)[C@]12C[C@H](CC(=O)NCc3cccs3)C(=O)N(Cc3ccc(Cl)cc3Cl)C1=C[C@H](C1CCCC1)O[C@@H]2C | -1.3 | -0.5 | -1.0 | -0.1 | -3.1 | . | . | . | .
Cc1ccc(-c2nc3ccc(Cl)cn3c2Cc2cccc(F)c2)cc1 | 0.5 | 6.5* | 20.7* | 0.5 | 2.2 | 9.7* | 4.9* | 10.7* | 0.3
CC(C)(C)c1ccc(S(=O)(=O)N2CCC(C(=O)NCCC3=CCCCC3)CC2)cc1 | -1.9 | -1.1 | 3.4 | -2.8 | 1.6 | . | . | . | .
C[C@@H]1CN([C@@H](C)CO)C(=O)c2ccccc2-c2ccccc2CO[C@@H]1CN(C)Cc1ccc(Cl)c(Cl)c1 | -0.6 | -1.2 | 1.2 | -1.4 | -6.8 | . | . | . | .
c1ccc(Cc2c(C3CCCCC3)nc3c4ccccc4ccn23)cc1 | 2.1* | 6.1* | 18.1* | 10.7* | 5.3 | 6.1* | 4.0* | 20.0* | 0.6 | LXR ag=0.8;hcDAF12 ag=8.0*
C[N+]1=C(N)N[C@@]2(C=C3CCCCC3n3c(=O)n(-c4ccccc4)c(=O)n32)C1 (stereo partly specified) | -0.9 | -0.6 | -1.9 | -0.8 | -5.2 | . | . | . | .
Cc1ccc(-c2cnc3c(Cl)c(C)nn3c2)cc1 | 0.6 | 6.6* | 24.5* | 5.1 | 2.1 | -0.5 | -4.5 | 18.4* | 1.0
COc1cc(SC)ccc1C(=O)Nc1ccc2c(c1)OCCO2 | 0.8 | 4.7* | 13.8* | 8.2* | 2.8 | 9.2* | 3.6* | 16.1* | 0.9 | LXR ag=1.7;hcDAF12 ag=7.2*
O=C(NCCc1ccccc1)c1cnc2ccccn2c1=O | -0.6 | 5.2* | 14.5* | 2.5 | 6.6 | 13.0* | 5.7* | 13.3* | 0.8
NC(=O)c1ccsc1NC(=O)c1coc2ccccc2c1=O | -0.3 | 4.7* | 13.7* | 1.1 | 9.0* | 11.8* | 3.7* | 19.0* | 0.7 | SMARCA2 conf=22.7*;VP16 Luc act=8.9*
CCCC(=O)Nc1nnc(SCC(=O)N2CCCCC2)s1 | -0.4 | 0.5 | 1.0 | 0.8 | -1.0 | . | . | . | .
Clc1ccc(OCc2cc(-c3ccccc3)no2)c(Cl)c1 | 0.9* | 7.5* | 14.6* | 7.2* | 7.5 | 9.3* | 1.2 | 6.5 | 0.9 | LXR ag=1.6;hcDAF12 ag=10.0*
COc1ccc(/C=C/c2cc(O)cc(OC3OC(CO)C(O)C(O)C3O)c2)cc1 (stereo unspecified) | -0.4 | 8.8* | 16.6* | 6.9* | 2.7 | 15.8* | 8.2* | 10.7* | 0.8 | LXR ag=1.8;hcDAF12 ag=7.8*
C#CCN(C[C@H]1[C@H](OC(=O)NC2CC2)[C@H](OC(=O)NC2CC2)C[C@H]2C(=O)N(c3ccccc3)C(=O)[C@@H]12)S(=O)(=O)c1ccc(C)cc1 | -0.2 | -0.3 | 2.6 | -1.1 | 4.5 | . | . | . | .
COc1ccc(S[C@]2(C(=O)N3CCOCC3)CC(=O)N(C(=O)Nc3ccc(C)c(Cl)c3)[C@@H]2c2ccc(OC)cc2)cc1 | -0.7 | -1.7 | 2.4 | -1.6 | -2.7 | . | . | . | .
CN(CCC#N)c1ccc(/C=C(\C#N)c2ccccn2)cc1 | 2.1* | 5.7* | 23.0* | 16.9* | 3.8 | 11.9* | 2.5 | 14.8* | 0.9 | LXR ag=1.4;hcDAF12 ag=5.2
Nc1c(-c2ccccc2)cnc2c(-c3ccccc3)cnn12 | 1.3* | 4.9* | 19.7* | 11.2* | 7.3 | 14.0* | 3.6* | 11.0* | 1.1 | LXR ag=2.0;hcDAF12 ag=9.3*
Cc1noc(C)c1-c1ccc(C(=O)Nc2ccccc2)c2occc12 | 1.0* | 9.7* | 18.4* | 5.4 | 12.0* | 11.5* | 1.7 | 12.9* | 0.9 | SMARCA2 conf=4.3;VP16 Luc act=16.1*
O=C(NC(=S)Nc1ccc(CN2CCOCC2)cc1)c1cc2ccccc2o1 | -1.6 | 0.2 | 0.0 | 0.0 | 0.5 | . | . | . | .
SMILES | ssDAF12 agonist | DAX1 inh | hgDAF12 agonist | hcDAF-12 act | SMARCA2 act | DAX1 conf | SF1 mutant ctr | hgDAF12 ag | LXRb DAF12 ctr | others
COc1cccc(NC(=O)C2CCCN2C(=O)Nc2ccc(Cl)cc2)c1 (stereo unspecified) | -1.6 | 0.3 | 3.1 | -1.6 | -1.2 | . | . | . | .
OC[C@H]1O[C@@H](c2nc3ccc(-c4nc(-c5cccs5)no4)cc3[nH]2)C[C@@H]1O | 0.9 | 4.8* | 15.1* | 6.1* | 4.0 | 10.5* | 8.7* | 15.9* | 0.7
COC(=O)C[C@@H]1CC[C@H](NC(=O)c2ccccc2)[C@@H](CO)O1 | -1.1 | 1.0 | 0.4 | 0.9 | -2.3 | . | . | . | .
CC(=O)N(c1ccccc1)c1nnc(-c2cnc(C)cn2)s1 | -0.4 | 8.4* | 14.1* | 5.5 | 3.1 | 9.5* | 9.2* | 10.8* | 0.5
COC(=O)C[C@@H]1C=C[C@H](NC(=O)Nc2ccc(OC)cc2)[C@@H](CO)O1 | -0.3 | -0.7 | 6.8 | -0.5 | -4.7 | . | . | . | .
O=C(CCc1ccccc1)N[C@H]1[C@H](O)CCC[C@]12C(=O)N(Cc1ccccc1)c1ccccc12 | -0.9 | -0.1 | 3.6 | -0.2 | -2.1 | . | . | . | .
